Source: PubChem BioAssay
DUX4 txn inh = DUX4-mediated transcription inhibition. 293T-iDUX4 ZSCAN4-Gaussia luciferase reporter, 24 h; hits give low values. activity change, negative = inhibition, % (test concentration not listed). actives 0.8% (n = 37,000). AID 1224904;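 active = mean inhibition of at least 10% in the main channel, exceeding the control channel by a set limit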;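 note: 0% = median of neutral control wells and -100% = median of positive control wells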
* marks the source's active call; other numbers are inactive results; ! = a repeat was not active. This excerpt belongs to a sample that is enriched for hits.

SMILES	DUX4 txn inh
Cc1cccc(S(=O)(=O)N2C[C@@H]3N[C@H](C2)C3c2ccc(-c3ccccc3C)cc2)c1 (some centres undefined)	-72.6*!
COc1ccc2c3c([nH]c2c1)[C@H](CO)N(Cc1ccccc1F)CC31CN(S(C)(=O)=O)C1	-44.7*
COc1ccc2c3c(n(C)c2c1)[C@H](CO)NCC31CN(Cc2ccccc2Cl)C1	3.5
O=C(CCN1CCCCC1)NCC[C@@H]1CC[C@@H](NC(=O)C2CCOCC2)[C@@H](CO)O1	4.6
CCCNC(=O)N1CC2(CCN(Cc3nccs3)CC2)c2c([nH]c3cc(OC)ccc23)[C@H]1CO	13.1
OC[C@H]1Nc2ccc(-c3cccc(F)c3)cc2[C@@H]2[C@H]1CCN2Cc1ccc(F)cc1	-24.4*
COc1ccccc1-c1cnc2c(c1)C(=O)N([C@@H](C)CO)C[C@@H](C)[C@H](CN(C)Cc1cncnc1)O2	-4.6
O=S(=O)(c1ccccc1)N1CC2(C1)[C@@H](c1ccccc1)[C@@H](CO)N2CC1CCOCC1	-0.6
COc1ccccc1-c1ccc(C2[C@@H]3CN(S(=O)(=O)c4ccc(C)cc4)C[C@H]2N3)cc1 (some centres undefined)	-33.7*!
CCCNC(=O)N1C[C@@H]2[C@H](c3ccccc31)[C@H](CO)N2C(=O)NC(C)C	1.3
O=S(=O)(c1ccccc1)N1CCCCN2[C@H](CO)[C@H](c3ccc(C#Cc4cccnc4)cc3)[C@@H]2C1	-56.4*
O=C(C[C@@H]1C[C@H]2c3cc(NC(=O)CC4CC4)ccc3O[C@H]2[C@H](CO)O1)NCc1cc(F)ccc1F	-2.8
Cc1ccccc1S(=O)(=O)N1CCCCN2[C@H](CO)[C@@H](c3ccc(-c4cccnc4)cc3)[C@H]2C1	-5.1
COCC(=O)N1[C@H](C#N)[C@H](c2ccccc2-c2cccc(F)c2)[C@H]1CO	18.5
C[C@@H]1CN([C@H](C)CO)C(=O)c2c(c3ccccc3n2C)-c2ccccc2CO[C@@H]1CN(C)S(C)(=O)=O	17.3
C[C@H]1CN([C@@H](C)CO)C(=O)CCCn2nncc2CO[C@H]1CN(C)Cc1ccc(O)cc1	0.0
C[C@H](CO)N1C[C@H](C)[C@H](CN(C)Cc2ccc(O)cc2)OCc2ccccc2-c2c(n(C)c3ccccc23)C1=O	-1.5
O=C(Nc1ccccc1F)N1CCCCN2[C@H](C1)[C@H](c1ccc(/C=C/c3ccccc3)cc1)[C@@H]2CO	2.7
C[C@H]1CN([C@@H](C)CO)C(=O)c2c(c3ccccc3n2C)-c2ccccc2CO[C@@H]1CN(C)Cc1cccc(O)c1	-44.6*
C[C@H](CO)N1C[C@H](C)[C@@H](CN(C)Cc2cccc(C(=O)O)c2)OCc2ccccc2-c2c(n(C)c3ccccc23)C1=O	-0.7
C[C@@H]1CN([C@@H](C)CO)C(=O)c2ccccc2-c2ccccc2CO[C@@H]1CN(C)Cc1ccc(F)cc1	-0.1
OC[C@H]1[C@@H](c2ccc(C#Cc3cccnc3)cc2)[C@@H]2CN(Cc3ccccc3F)CCCCN12	-50.6*
O=C(C[C@@H]1C[C@@H]2c3cc(NC(=O)Nc4ccc(C(F)(F)F)cc4)ccc3O[C@@H]2[C@@H](CO)O1)NCc1ccc2c(c1)OCO2	-7.1
Cc1noc(C)c1S(=O)(=O)Nc1ccc2c(c1)C(=O)N([C@@H](C)CO)C[C@@H](C)[C@H](CN(C)C(=O)Nc1cccc3ccccc13)OCCCC[C@@H](C)O2	2.3
N#Cc1cccc(-c2ccc(C3[C@@H]4CN(S(=O)(=O)Cc5ccccc5)C[C@H]3N4)cc2)c1 (some centres undefined)	-40.8*
SMILES	DUX4 txn inh
CN1CCN(C(=O)[C@@H]2[C@@H](CO)[C@@H]3Cn4c(cccc4=O)[C@H]2N3S(=O)(=O)c2ccccc2F)CC1	5.2
CCC(=O)N1CC2(CCN(Cc3cncnc3)CC2)c2c([nH]c3cc(OC)ccc23)[C@@H]1CO	6.8
CCC(=O)N1CCCCN2[C@H](C1)[C@@H](c1ccc(-c3cccc(C#N)c3)cc1)[C@@H]2CO	3.7
C[C@@H]1CN([C@@H](C)CO)C(=O)c2c(c3ccccc3n2C)-c2ccccc2CO[C@@H]1CN(C)C(=O)c1ccncc1	1.1
C(=C\c1ccc(C2[C@H]3CNC[C@@H]2N3Cc2cncnc2)cc1)/c1ccccc1 (some centres undefined)	4.4
CC(C)(O)C#Cc1ccc([C@@H]2[C@H]3CN(Cc4ccccc4F)CCCCN3[C@H]2CO)cc1	6.5
CN1C(=O)c2cc(NC(=O)c3ccc(F)c(F)c3)ccc2OC[C@H]2O[C@@H](CC(=O)Nc3ccc4c(c3)COC4)CC[C@@H]21	2.3
N#Cc1cccc(-c2ccc3c(c2)[C@@H]2[C@@H](CCN2Cc2cncnc2)[C@@H](CO)N3)c1	-5.1
O=S(=O)(c1ccccc1)N1CCCCN2[C@H](C1)[C@H](c1ccc(C#CC3CCCC3)cc1)[C@@H]2CO	-26.4*
COc1ccc2c3c(n(C)c2c1)[C@@H](CO)N(C)CC31CCN(S(C)(=O)=O)CC1	18.9
CC(C)(O)C#Cc1ccc([C@@H]2[C@@H](CO)N3CCCCN(Cc4ccccc4F)C[C@@H]23)cc1	15.9
CO[C@H]1CN(C)C(=O)c2ccc(NC(=O)Nc3cccc(Cl)c3)cc2OC[C@@H](C)NC[C@H]1C	-6.0
Cc1ccccc1S(=O)(=O)N1C[C@@H]2N[C@H](C1)C2c1ccc(/C=C/c2ccccc2)cc1 (some centres undefined)	-37.2*
Cc1ccccc1S(=O)(=O)N1[C@@H]2CNC[C@H]1C2c1ccc(-c2cccc(C#N)c2)cc1 (some centres undefined)	-8.4
N#Cc1cccc(-c2ccc(C3[C@@H]4CN(Cc5ccccc5)C[C@H]3N4)cc2)c1 (some centres undefined)	-26.5*
Cc1cccc(-c2ccc([C@H]3[C@@H](CO)N4CCCCN(S(=O)(=O)c5ccccc5F)C[C@@H]34)cc2)c1	-3.1
C[C@@H]1CN([C@H](C)CO)C(=O)c2cc(NC(=O)Nc3ccc(C(F)(F)F)cc3)ccc2O[C@@H](C)CCCCO[C@H]1CN(C)S(=O)(=O)c1cn(C)cn1	-5.9
COCC#Cc1ccc([C@@H]2[C@H]3CN(Cc4cccnc4)CCCCN3[C@H]2CO)cc1	5.9
COc1cccc(S(=O)(=O)N[C@@H]2C=C[C@H](CC(=O)NCc3ccncc3)O[C@H]2CO)c1	0.2
CN(C)CC(=O)Nc1ccc2c(c1)[C@@H]1C[C@@H](CC(=O)NCc3ccc(-c4ccccc4)cc3)O[C@H](CO)[C@@H]1O2	-5.2
CCN1[C@H](C(=O)NCc2ccc(F)cc2)[C@@H](CO)[C@@H]2Cn3c(ccc(-c4ccccc4OC)c3=O)[C@@H]21	2.4
N#Cc1cccc(-c2ccc(C3[C@@H]4CN(Cc5cocn5)C[C@H]3N4)cc2)c1 (some centres undefined)	5.1
COc1cccc(-c2ccc(C3[C@H]4CNC[C@@H]3N4S(=O)(=O)c3cn(C)cn3)cc2)c1 (some centres undefined)	13.6
O=C(C[C@H]1C[C@H]2c3cc(NC(=O)Nc4ccc(C(F)(F)F)cc4)ccc3O[C@H]2[C@@H](CO)O1)NCc1ccc(Cl)cc1	-3.8
COc1cccc(CN2[C@H](CO)[C@@H](c3ccccc3)C23CN(C(=O)C2CC2)C3)c1	-6.4
SMILES	DUX4 txn inh
CN(C)C(=O)c1ccc(-c2ccc([C@@H]3[C@@H](CO)N4CCCCN(CCC(F)(F)F)C[C@H]34)cc2)cc1	7.0
COc1ccccc1-c1ccc([C@@H]2[C@@H](CO)N3CCCCN(S(=O)(=O)c4cn(C)cn4)C[C@@H]23)cc1	2.7
CC(C)[C@@H](C)NC(=O)N(C)C[C@@H]1OCc2ccccc2-c2c(n(C)c3ccccc23)C(=O)N([C@H](C)CO)C[C@H]1C	6.1
O=C(C1CC1)N1CC2(C1)[C@@H](c1ccccc1)[C@@H](CO)N2Cc1ccccc1F	-1.6
Cn1cnc(S(=O)(=O)N[C@@H]2C=C[C@H](CC(=O)N3CCN(c4ccccc4)CC3)O[C@H]2CO)c1	0.6
O=C(Nc1cccc(F)c1)N1C[C@H]2[C@@H](c3ccccc31)[C@H](CO)N2C(=O)Cc1ccccc1	3.7
